Screens as filed in PubChem.
Most compounds without a hit are left out; they make up all but 1.6% or so of the library.
NPR2 activator: GC-B (human) receptor activation. actives 0.11% (n = 370,000). activation, % at 10 µM. HEK293-GC-B cells, CNP EC30, cGMP TR-FRET; 0% at EC30 CNP, 100% saturating CNP. P20594;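 active = activation at 10 µM reaching about 35% in either raw or pattern-adjusted values, limit read from the data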
Target sequence (P20594 whole entry, looked up): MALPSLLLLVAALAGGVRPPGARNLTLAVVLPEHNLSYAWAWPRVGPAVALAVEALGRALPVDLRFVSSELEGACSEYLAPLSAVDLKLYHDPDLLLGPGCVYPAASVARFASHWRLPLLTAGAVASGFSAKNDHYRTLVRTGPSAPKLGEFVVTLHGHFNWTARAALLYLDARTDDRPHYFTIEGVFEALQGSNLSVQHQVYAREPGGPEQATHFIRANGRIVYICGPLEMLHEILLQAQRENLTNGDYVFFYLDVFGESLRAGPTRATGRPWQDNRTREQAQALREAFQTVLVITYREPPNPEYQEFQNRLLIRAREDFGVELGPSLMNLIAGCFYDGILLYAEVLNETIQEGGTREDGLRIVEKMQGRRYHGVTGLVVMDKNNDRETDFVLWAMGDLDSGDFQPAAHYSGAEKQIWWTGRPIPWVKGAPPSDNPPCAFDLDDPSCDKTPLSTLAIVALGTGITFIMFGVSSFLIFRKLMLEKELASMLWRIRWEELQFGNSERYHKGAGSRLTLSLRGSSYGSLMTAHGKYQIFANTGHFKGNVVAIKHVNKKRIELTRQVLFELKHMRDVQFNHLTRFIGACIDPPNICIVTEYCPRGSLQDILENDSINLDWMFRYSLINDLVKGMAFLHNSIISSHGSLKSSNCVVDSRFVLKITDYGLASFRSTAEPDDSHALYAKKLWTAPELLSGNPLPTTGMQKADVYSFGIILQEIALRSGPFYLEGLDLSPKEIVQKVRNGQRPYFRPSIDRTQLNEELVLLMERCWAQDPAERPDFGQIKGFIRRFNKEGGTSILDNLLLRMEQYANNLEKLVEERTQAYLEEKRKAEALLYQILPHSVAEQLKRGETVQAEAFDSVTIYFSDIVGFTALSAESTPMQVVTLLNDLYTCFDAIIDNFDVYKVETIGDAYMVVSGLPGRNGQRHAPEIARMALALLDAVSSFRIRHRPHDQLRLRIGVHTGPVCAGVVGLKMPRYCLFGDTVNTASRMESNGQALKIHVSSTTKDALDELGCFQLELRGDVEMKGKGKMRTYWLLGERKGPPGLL
PG9 binder: small molecules binding HIV-1 gp120 antibody PG9; TR-FRET gp120-PG9 antibody binding; inhibition, % at 6.7 µM; actives 0.43% (n = 360,000); AID 624416; in the data active = inhibition above about 8.5%
GC-A act: GC-A (human) enzyme activation | activation, % at 10 µM | AID 1671463 | actives 0.14% (n = 370,000) | HEK293 GC-A cells, cGMP TR-FRET, EC30 ANP; 0% at EC30 ANP, 100% saturating ANP; in the data active = activation above about 40%
V-ATPase pHluor: regulators of yeast V-ATPase proton transport; S. cerevisiae, pHLuorin cytosolic pH fluorescence; response, % at 10 µM; actives 0.37% (n = 350,000); in the data active = response mostly above about 7.3%, no sharp cut-off; inactive = mostly below about 5.4%; note: actives read high
Rev-erbA mod: modulates human Rev-erb alpha binding to DNA | P20393 | Rev-erbα–FITC-DNA binding, fluorescence polarization, 90 min | activity, % at 10 µM | actives 0.79% (n = 370,000) | AID 1259318;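 active = activity above about 14%, limit read from the data; passing the limit was not always enough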;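 note: 0% = DMSO wells with 35 nM protein and 100% = DMSO wells with 750 nM protein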
Rev-erbA confirm: confirmation of modulators of human Rev-erb alpha DNA binding. Rev-erb alpha FITC-DNA binding, fluorescence polarization, 90 min. shares compounds with Rev-erbA mod. activation, % at 25 µM. AID 1259319. actives 61% (n = 3,000);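 active = activation at or above a set limit, or at least 3 SD above the negative control mean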;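 note: 0% = 35 nM protein with DMSO and 100% = 750 nM protein high control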
RORg counter: affects RORgamma DNA binding in a Rev-erb alpha counter-screen. actives 8% (n = 910). shares compounds with Rev-erbA mod. AID 1259320. IC50, µM. purified RORgamma protein-FITC-DNA binding, fluorescence polarization;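 active = Compounds whose fitted half-maximal concentration for disrupting protein-DNA binding is below 10 micromolar; the record names Rev-erb in its text, so the target is in doubt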
Numbers without * were called inactive.

How did Cc1ccc(N=Nc2c(C)[nH]n(C(N)=S)c2=O)cc1C do in these assays?
NPR2 activator: -4; PG9 binder: -3; GC-A act: -1; V-ATPase pHluor: -5; Rev-erbA mod: 1

How did CC(=O)N1CCc2c(sc(NC(=O)C3CC3)c2-c2nc3ccccc3s2)C1 do in these assays?
NPR2 activator: -28; PG9 binder: 0; GC-A act: -6; V-ATPase pHluor: 1; Rev-erbA mod: 170*; Rev-erbA confirm: 5

Results for CC(C)CN1CN2Cc3ccccc3C2CS1(=O)=O (stereo unspecified) ?
NPR2 activator: 4; GC-A act: 2; Rev-erbA mod: 0

What do the screens show for `CCOC(=O)CSc1nc(N)c(C#N)c(-c2cccs2)c1C#N`?
NPR2 activator: -3; PG9 binder: 0; GC-A act: 1; V-ATPase pHluor: 10; Rev-erbA mod: 16*; Rev-erbA confirm: 21*

How did COC(=O)Cc1cc(=O)n2[nH]c(C)c(-c3ccccc3)c2n1 do in these assays?
NPR2 activator: 27; PG9 binder: -2; GC-A act: 17; V-ATPase pHluor: 0; Rev-erbA mod: -1

How did Cc1sc2ncnc(N3CCC(C(=O)Nc4ccc(S(N)(=O)=O)cc4)CC3)c2c1C do in these assays?
NPR2 activator: 2; PG9 binder: -3; GC-A act: -4; V-ATPase pHluor: 2; Rev-erbA mod: -9

Results for COC(=O)c1ccc2nc(NC(=O)C3CCCCC3)sc2c1 ?
NPR2 activator: 1; PG9 binder: -3; GC-A act: -12; V-ATPase pHluor: 0; Rev-erbA mod: 17*; Rev-erbA confirm: 19*

Results for O=C(Nc1ccccc1C(F)(F)F)OCCN1C(=O)CCC12CCC(c1ccccc1)CC2 (stereo unspecified) ?
NPR2 activator: -21; GC-A act: -18; Rev-erbA mod: 26*; Rev-erbA confirm: 28*; RORg counter: >40

Results for CCN=C1S/C(=C\c2ccc(N3CCOCC3)cc2C)C(=O)N1CC ?
NPR2 activator: -4; PG9 binder: -2; GC-A act: -4; V-ATPase pHluor: -1; Rev-erbA mod: 0

Results for CCc1nnc(NC(=O)CSc2nc3c(cc2C#N)CCC3)s1 ?
NPR2 activator: -2; PG9 binder: 1; GC-A act: 3; V-ATPase pHluor: -6; Rev-erbA mod: 29*; Rev-erbA confirm: 31*

How did COc1ccccc1N=C1NC(=O)/C(=C/c2ccc(N(C)C)cc2)S1 do in these assays?
NPR2 activator: -2; PG9 binder: -4; GC-A act: -8; V-ATPase pHluor: 2; Rev-erbA mod: 25*; Rev-erbA confirm: 13

What do the screens show for `COc1cccc(-c2nc(-c3ccc(NC(=O)Cc4ccccc4OC)cc3)no2)c1`?
V-ATPase pHluor: 6

Results for Cc1ccc(Cn2c(=S)[nH]c3ccccc3c2=O)cc1 ?
NPR2 activator: 6; PG9 binder: -3; GC-A act: 10; V-ATPase pHluor: 5; Rev-erbA mod: 12

How did CCC(C)C1NC(=O)C(CCN)NC(=O)C(NC(=O)C(CCN)NC(=O)C(NC(=O)C(CCN)NC(=O)CCCCC(C)C)C(C)O)CCNC(=O)C(C(C)O)NC(=O)C(CCN)NC(=O)C(CCN)NC(=O)C(C(C)CC)NC1=O (stereo unspecified) do in these assays?
Rev-erbA mod: 1

Results for COc1ccccc1C(=O)Nc1cccc(NC(=O)c2ccccc2OC)n1 ?
NPR2 activator: -4; PG9 binder: -1; GC-A act: 0; V-ATPase pHluor: 3; Rev-erbA mod: 23*; Rev-erbA confirm: 13

What do the screens show for `Cc1ccc(-c2c(NC(=O)c3ccccc3)nc3ncccn23)cc1`?
NPR2 activator: -1; GC-A act: 0; Rev-erbA mod: 1

Results for O=C1COc2ccc(C(=O)COC(=O)c3c(F)cccc3Cl)cc2N1 ?
NPR2 activator: 3; PG9 binder: 2; GC-A act: 5; V-ATPase pHluor: -3; Rev-erbA mod: 16*; Rev-erbA confirm: 8

What do the screens show for `COc1ccc(-c2noc(-c3ccc4c(c3)OCO4)n2)cc1`?
NPR2 activator: 4; PG9 binder: 0; GC-A act: -1; V-ATPase pHluor: 1; Rev-erbA mod: 35*; Rev-erbA confirm: 13

How did C=CCn1c(SCC(=O)NCCO)nc2sc(C)c(C)c2c1=O do in these assays?
NPR2 activator: -7; PG9 binder: -1; GC-A act: -5; V-ATPase pHluor: -1; Rev-erbA mod: 2

What do the screens show for `C=CCNC(=O)c1ccc(-c2nc(-c3ccc(Cl)cc3Cl)cs2)cc1`?
NPR2 activator: -3; PG9 binder: 0; GC-A act: 4; V-ATPase pHluor: 0; Rev-erbA mod: 31*; Rev-erbA confirm: 44*; RORg counter: >40

How did Cc1ccc2c(c1)sc(=NC(=O)c1cccs1)n2C do in these assays?
NPR2 activator: -4; PG9 binder: 0; GC-A act: 3; V-ATPase pHluor: 0; Rev-erbA mod: 43*; Rev-erbA confirm: 10

How did COc1cccc(OC[C@@H](O)CN2CCC(C(O)(c3ccccc3)c3ccccc3)CC2)c1 do in these assays?
NPR2 activator: -12; GC-A act: -15; Rev-erbA mod: -6

Results for COc1ccc(Oc2nnc(-c3ccc(C)cc3)c3ccccc23)cc1 ?
NPR2 activator: 2; PG9 binder: 2; GC-A act: 4; V-ATPase pHluor: 3; Rev-erbA mod: 27*; Rev-erbA confirm: 15

How did CCOC(=O)c1sc(=NC(=O)c2cccs2)n(C)c1C do in these assays?
NPR2 activator: 1; PG9 binder: 0; GC-A act: 11; V-ATPase pHluor: 0; Rev-erbA mod: 31*; Rev-erbA confirm: 15

Results for Fc1cccc2sc(Nc3nc4cc5c(cc4s3)OCCO5)nc12 ?
NPR2 activator: -3; PG9 binder: -2; GC-A act: 3; V-ATPase pHluor: -3; Rev-erbA mod: 34*; Rev-erbA confirm: 35*; RORg counter: >40

Results for COC(=O)C1CN(Cc2cn(CCOC(C)=O)nn2)CCS(=O)(=O)N1Cc1ccc(F)cc1 (stereo unspecified) ?
NPR2 activator: 4; GC-A act: 2; Rev-erbA mod: -8
